# Assay results taken from PubChem BioAssay AID1159580 (chemical genetic matrix, 2015).
# Among all 5,500 compounds or so, about 2,000 (36%) were called active. Roughly 18% stayed inconclusive and do not appear here. The list shows a part of the results. A number with no mark means an inactive call. No stated cut-off is given here; in the data, active means normalized growth mostly below about 0.91 (no sharp cut-off); inconclusive means no clear call, values can overlap the other calls; inactive means mostly above about 0.92.
# Test: chemical genetic growth profiling, strain panel (AID 1159580);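 further: tested at 20 µM; growth read once vehicle control cultures reached saturation at 30 °C; 1 = growth at the plate median or of vehicle wells; lower values mean less growth of the strain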
# Settings: S. cerevisiae deletion strains, growth OD
# [1] = locus YAR019C, strain CDC15, hits give low values
# [2] = locus YBL105C, strain PKC1, hits give low values
# [3] = locus YBR135W, strain CKS1, hits give low values
# [4] = locus YBR136W, strain MEC1, hits give low values
# [5] = locus YBR160W, strain CDC28, hits give low values
# [6] = locus YDL017W, strain CDC7, hits give low values
# [7] = locus YDL028C, strain MPS1, hits give low values
# [8] = locus YDL101C, strain DUN1, hits give low values
# [9] = locus YDL108W, strain KIN28, hits give low values
# [10] = locus YDL132W, strain cdc53, hits give low values
# [11] = locus YDL214C, strain PRR2, hits give low values
# [12] = locus YDR052C, strain DBF4, hits give low values
# [13] = locus YDR054C, strain cdc34, hits give low values
# [14] = locus YDR226W, strain ADK1, hits give low values
# [15] = locus YDR477W, strain SNF1, hits give low values
# [16] = locus YER123W, strain YCK3, hits give low values
# [17] = locus YER133W, strain GLC7, hits give low values
# [18] = locus YFL009W, strain cdc4, hits give low values
# [19] = locus YFL029C, strain CAK1, hits give low values
# [20] = locus YFR003C, strain YPI1, hits give low values
# [21] = locus YFR019W, strain FAB1, hits give low values
# [22] = locus YFR028C, strain CDC14, hits give low values
# [23] = locus YGR040W, strain KSS1, hits give low values
# [24] = locus YGR052W, strain FMP48, hits give low values
# [25] = locus YGR092W, strain DBF2, hits give low values
# [26] = locus YHR030C, strain SLT2, hits give low values
# [27] = locus YHR079C, strain IRE1, hits give low values
# [28] = locus YHR082C, strain KSP1, hits give low values
# [29] = locus YHR205W, strain SCH9, hits give low values
# [30] = locus YIL147C, strain SLN1, hits give low values
# [31] = locus YJL095W, strain BCK1, hits give low values
# [32] = locus YJL128C, strain PBS2, hits give low values
# [33] = locus YJL157C, strain FAR1, hits give low values
# [34] = locus YJR016C, strain ILV3, hits give low values
# [35] = locus YJR066W, strain TOR1 (second series), hits give low values
# [36] = locus YJR066W, strain TOR1, hits give low values
# [37] = locus YKL048C, strain ELM1, hits give low values
# [38] = locus YKL067W, strain YNK1, hits give low values
# [39] = locus YKL101W, strain HSL1, hits give low values
# [40] = locus YKL193C, strain SDS22, hits give low values
# [41] = locus YKL203C, strain TOR2, hits give low values
# [42] = locus YLR113W, strain HOG1, hits give low values
# [43] = locus YLR133W, strain CKI1, hits give low values
# [44] = locus YLR403W, strain SFP1, hits give low values
# [45] = locus YML070W, strain DAK1, hits give low values
# [46] = locus YMR001C, strain CDC5, hits give low values
# [47] = locus YMR205C, strain PFK2 (second series), hits give low values
# [48] = locus YMR277W, strain FCP1, hits give low values
# [49] = locus YNL006W, strain LST8, hits give low values
# [50] = locus YNL020C, strain ARK1, hits give low values
# [51] = locus YNL161W, strain CBK1, hits give low values
# [52] = locus YNL183C, strain NPR1, hits give low values
# [53] = locus YNL207W, strain RIO2, hits give low values
# [54] = locus YNL222W, strain SSU72, hits give low values
# [55] = locus YNL307C, strain MCK1 (second series), hits give low values
# [56] = locus YOL078W, strain AVO1, hits give low values
# [57] = locus YOL136C, strain PFK27, hits give low values
# [58] = locus YOR061W, strain CKA2, hits give low values
# [59] = locus YOR119C, strain RIO1, hits give low values
# [60] = locus YOR231W, strain MKK1, hits give low values
# [61] = locus YOR329C, strain SCD5, hits give low values
# [62] = locus YPL031C, strain PHO85, hits give low values
# [63] = locus YPL153C, strain RAD53, hits give low values
# [64] = locus YPL204W, strain HRR25, hits give low values
# [65] = locus YPL209C, strain IPL1, hits give low values
# [66] = locus YPL256C, strain CLN2, hits give low values
# [67] = locus YPR025C, strain CCL1, hits give low values
# [68] = locus YPR106W, strain ISR1, hits give low values
# [69] = locus YPR111W, strain DBF20, hits give low values
# [70] = strain NNK1, hits give low values
# [71] = strain TSCII, hits give low values
structure (smiles),measurement,setting,value
O=C1c2ccccc2O[C@@H](c2ccccc2)[C@@H]1NCc1ccccc1,normalized growth,[1],0.915
same,normalized growth,[2],0.916
same,normalized growth,[3],0.922
same,normalized growth,[4],0.921
same,normalized growth,[5],0.922
same,normalized growth,[6],0.915
same,normalized growth,[7],0.919
same,normalized growth,[8],0.905 (active)
same,normalized growth,[9],0.929
same,normalized growth,[10],0.893 (active)
same,normalized growth,[11],0.867
same,normalized growth,[12],0.914
same,normalized growth,[13],0.879
same,normalized growth,[14],0.896 (active)
same,normalized growth,[15],0.853
same,normalized growth,[16],0.836
same,normalized growth,[17],0.836
same,normalized growth,[18],0.894
same,normalized growth,[19],0.909
same,normalized growth,[20],0.916
same,normalized growth,[21],0.894
same,normalized growth,[22],0.891 (active)
same,normalized growth,[23],0.85
same,normalized growth,[24],0.856
same,normalized growth,[25],0.844
same,normalized growth,[26],0.677 (active)
same,normalized growth,[27],0.839
same,normalized growth,[28],0.906
same,normalized growth,[29],0.905
same,normalized growth,[30],0.915
same,normalized growth,[31],0.751
same,normalized growth,[32],0.874
same,normalized growth,[33],0.835
same,normalized growth,[34],0.906
same,normalized growth,[35],0.76
same,normalized growth,[36],0.864
same,normalized growth,[37],0.897
same,normalized growth,[38],0.89
same,normalized growth,[39],0.899
same,normalized growth,[40],0.905
same,normalized growth,[41],0.918
same,normalized growth,[42],0.739 (active)
same,normalized growth,[43],0.89
same,normalized growth,[44],0.834
same,normalized growth,[45],0.85
same,normalized growth,[46],0.899
same,normalized growth,[47],0.863
same,normalized growth,[48],0.904
same,normalized growth,[49],0.915
same,normalized growth,[50],0.88
same,normalized growth,[51],0.903
same,normalized growth,[52],0.92
same,normalized growth,[53],0.89
same,normalized growth,[54],0.923
same,normalized growth,[55],0.895
same,normalized growth,[56],0.903
same,normalized growth,[57],0.863
same,normalized growth,[58],0.849
same,normalized growth,[59],0.89
same,normalized growth,[60],0.887
same,normalized growth,[61],0.911
same,normalized growth,[62],0.841
same,normalized growth,[63],0.846
same,normalized growth,[64],0.825
same,normalized growth,[65],0.918
same,normalized growth,[66],0.846 (active)
same,normalized growth,[67],0.922
same,normalized growth,[68],0.909
same,normalized growth,[69],0.911
same,normalized growth,[70],0.891
same,normalized growth,[71],0.885
O=C1c2ccccc2O[C@@H](c2ccccc2)[C@@H]1NC1CCCCC1,normalized growth,[1],0.904
same,normalized growth,[2],0.909
same,normalized growth,[3],0.914
same,normalized growth,[4],0.916
same,normalized growth,[5],0.927
same,normalized growth,[6],0.914
same,normalized growth,[7],0.913
same,normalized growth,[8],0.898 (active)
same,normalized growth,[9],0.924
same,normalized growth,[10],0.887 (active)
same,normalized growth,[11],0.883
same,normalized growth,[12],0.907 (active)
same,normalized growth,[13],0.872 (active)
same,normalized growth,[14],0.898
same,normalized growth,[15],0.87
same,normalized growth,[16],0.843
same,normalized growth,[17],0.841
same,normalized growth,[18],0.884 (active)
same,normalized growth,[19],0.91
same,normalized growth,[20],0.915
same,normalized growth,[21],0.889
same,normalized growth,[22],0.888 (active)
same,normalized growth,[23],0.866
same,normalized growth,[24],0.885
same,normalized growth,[25],0.871
same,normalized growth,[26],0.697 (active)
same,normalized growth,[27],0.852
same,normalized growth,[28],0.933
same,normalized growth,[29],0.898
same,normalized growth,[30],0.909
same,normalized growth,[31],0.792
same,normalized growth,[32],0.872
same,normalized growth,[33],0.849
same,normalized growth,[34],0.898 (active)
same,normalized growth,[35],0.771
same,normalized growth,[36],0.888
same,normalized growth,[37],0.901
same,normalized growth,[38],0.903
same,normalized growth,[39],0.906
same,normalized growth,[40],0.902
same,normalized growth,[41],0.922
same,normalized growth,[42],0.747 (active)
same,normalized growth,[43],0.897
same,normalized growth,[44],0.849
same,normalized growth,[45],0.871
same,normalized growth,[46],0.901
same,normalized growth,[47],0.878
same,normalized growth,[48],0.905
same,normalized growth,[49],0.906 (active)
same,normalized growth,[50],0.901
same,normalized growth,[51],0.9
same,normalized growth,[52],0.941
same,normalized growth,[53],0.898
same,normalized growth,[54],0.919
same,normalized growth,[55],0.904
same,normalized growth,[56],0.9
same,normalized growth,[57],0.887
same,normalized growth,[58],0.867
same,normalized growth,[59],0.945
same,normalized growth,[60],0.874
same,normalized growth,[61],0.909
same,normalized growth,[62],0.867
same,normalized growth,[63],0.864
same,normalized growth,[64],0.843
same,normalized growth,[65],0.917
same,normalized growth,[66],0.858
same,normalized growth,[67],0.914
same,normalized growth,[68],0.91
same,normalized growth,[69],0.92
same,normalized growth,[70],0.905
same,normalized growth,[71],0.881
Nc1ccc(N2C(=O)c3ccccc3C2=O)c(Cl)c1,normalized growth,"locus YAL040C, strain CLN3, hits give low values",1.06
same,normalized growth,"locus YCL061C, strain MRC1 (second series), hits give low values",1.01
same,normalized growth,"locus YER002W, strain NOP16, hits give low values",0.974
same,normalized growth,"locus YGR078C, strain PAC10, hits give low values",0.98
same,normalized growth,"locus YJR075W, strain HOC1, hits give low values",1
same,normalized growth,"locus YNL153C, strain GIM3, hits give low values",0.995
same,normalized growth,"locus YNL175C, strain NOP13, hits give low values",0.958
same,normalized growth,"locus YNL197C, strain WHI3, hits give low values",0.935
same,normalized growth,"locus YNL224C, strain SQS1, hits give low values",0.94
same,normalized growth,"locus YNL322C, strain KRE1, hits give low values",0.986
same,normalized growth,"locus YOR083W, strain WHI5 (second series), hits give low values",1.02
